Drawing on ChEMBL document CHEMBL1961873, “Compounds: GSK PKIS; Assays: Nanosyn kinase panel” (2012), this text covers inhibition for 6 compounds.

Experiment [1] has as its target Death-associated protein kinase 1 (Homo sapiens) (UniProt P53355). Conditions: at 1 µM.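 Further: each value is a mean inhibition figure.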
Experiment [2] deals with T1, Serine/threonine-protein kinase DCLK2 (Homo sapiens) (UniProt Q8N568).
T1 sequence (whole entry): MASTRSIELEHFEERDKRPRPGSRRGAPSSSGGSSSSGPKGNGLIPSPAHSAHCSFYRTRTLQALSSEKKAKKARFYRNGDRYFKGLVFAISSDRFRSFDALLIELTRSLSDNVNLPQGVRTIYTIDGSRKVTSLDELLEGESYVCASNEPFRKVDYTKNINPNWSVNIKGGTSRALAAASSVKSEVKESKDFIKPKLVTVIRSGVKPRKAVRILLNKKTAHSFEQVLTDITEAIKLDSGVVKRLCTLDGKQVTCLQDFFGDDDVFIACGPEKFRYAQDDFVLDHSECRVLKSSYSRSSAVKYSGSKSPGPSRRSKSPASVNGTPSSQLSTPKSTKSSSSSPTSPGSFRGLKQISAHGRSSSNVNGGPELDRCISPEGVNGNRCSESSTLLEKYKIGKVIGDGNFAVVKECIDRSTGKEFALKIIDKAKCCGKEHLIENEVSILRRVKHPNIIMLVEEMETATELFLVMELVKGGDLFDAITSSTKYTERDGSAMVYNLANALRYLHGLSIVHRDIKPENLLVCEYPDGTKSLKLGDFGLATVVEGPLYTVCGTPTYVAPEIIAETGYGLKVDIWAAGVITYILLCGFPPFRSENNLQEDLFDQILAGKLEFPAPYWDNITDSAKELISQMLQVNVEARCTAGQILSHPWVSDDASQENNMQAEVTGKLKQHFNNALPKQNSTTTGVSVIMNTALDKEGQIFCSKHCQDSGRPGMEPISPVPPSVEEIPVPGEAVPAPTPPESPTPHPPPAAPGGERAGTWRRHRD
The conditions noted are these: at 0.1 µM.

In experiment [3] the target is T1, Serine/threonine-protein kinase DCLK2 (Homo sapiens). Conditions: at 1 µM.
The target of experiment [4] is MAP kinase-activated protein kinase 2 (Homo sapiens) (UniProt P49137). The conditions noted are these: at 0.1 µM.
Sequence of MAP kinase-activated protein kinase 2 (Homo sapiens) (P49137 whole entry, looked up): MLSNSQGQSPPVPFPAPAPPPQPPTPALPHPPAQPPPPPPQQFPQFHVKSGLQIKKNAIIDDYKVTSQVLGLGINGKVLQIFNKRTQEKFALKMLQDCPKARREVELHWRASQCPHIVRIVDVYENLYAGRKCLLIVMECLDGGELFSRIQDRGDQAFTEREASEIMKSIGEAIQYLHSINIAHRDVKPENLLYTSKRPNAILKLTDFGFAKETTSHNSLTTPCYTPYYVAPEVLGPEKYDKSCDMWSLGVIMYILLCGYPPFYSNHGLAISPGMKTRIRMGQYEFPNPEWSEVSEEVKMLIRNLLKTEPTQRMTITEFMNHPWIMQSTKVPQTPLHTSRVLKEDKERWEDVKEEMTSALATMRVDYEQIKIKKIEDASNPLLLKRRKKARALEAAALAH
The target is the same in experiment [5]. The conditions noted are these: at 1 µM.
The target of experiment [6] is MAP kinase-activated protein kinase 3 (Homo sapiens) (UniProt Q16644). The conditions noted are these: at 0.1 µM.
Sequence of MAP kinase-activated protein kinase 3 (Homo sapiens) (Q16644 whole entry, looked up): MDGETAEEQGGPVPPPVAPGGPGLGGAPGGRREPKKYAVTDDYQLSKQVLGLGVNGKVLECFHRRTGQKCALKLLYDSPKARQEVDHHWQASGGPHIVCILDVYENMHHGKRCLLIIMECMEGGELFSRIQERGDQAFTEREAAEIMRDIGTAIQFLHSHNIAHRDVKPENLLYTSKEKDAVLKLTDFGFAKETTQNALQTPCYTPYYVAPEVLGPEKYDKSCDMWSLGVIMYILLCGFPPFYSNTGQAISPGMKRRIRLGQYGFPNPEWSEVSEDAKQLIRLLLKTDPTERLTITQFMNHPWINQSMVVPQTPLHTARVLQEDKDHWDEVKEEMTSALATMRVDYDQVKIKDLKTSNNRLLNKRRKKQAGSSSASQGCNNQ
For experiment [7] the target is unchanged. Conditions: at 1 µM.
Experiment [8] deals with Serine/threonine-protein kinase MARK1 (Homo sapiens) (UniProt Q9P0L2). The conditions noted are these: at 0.1 µM.
Sequence of Serine/threonine-protein kinase MARK1 (Homo sapiens) (Q9P0L2 whole entry, looked up): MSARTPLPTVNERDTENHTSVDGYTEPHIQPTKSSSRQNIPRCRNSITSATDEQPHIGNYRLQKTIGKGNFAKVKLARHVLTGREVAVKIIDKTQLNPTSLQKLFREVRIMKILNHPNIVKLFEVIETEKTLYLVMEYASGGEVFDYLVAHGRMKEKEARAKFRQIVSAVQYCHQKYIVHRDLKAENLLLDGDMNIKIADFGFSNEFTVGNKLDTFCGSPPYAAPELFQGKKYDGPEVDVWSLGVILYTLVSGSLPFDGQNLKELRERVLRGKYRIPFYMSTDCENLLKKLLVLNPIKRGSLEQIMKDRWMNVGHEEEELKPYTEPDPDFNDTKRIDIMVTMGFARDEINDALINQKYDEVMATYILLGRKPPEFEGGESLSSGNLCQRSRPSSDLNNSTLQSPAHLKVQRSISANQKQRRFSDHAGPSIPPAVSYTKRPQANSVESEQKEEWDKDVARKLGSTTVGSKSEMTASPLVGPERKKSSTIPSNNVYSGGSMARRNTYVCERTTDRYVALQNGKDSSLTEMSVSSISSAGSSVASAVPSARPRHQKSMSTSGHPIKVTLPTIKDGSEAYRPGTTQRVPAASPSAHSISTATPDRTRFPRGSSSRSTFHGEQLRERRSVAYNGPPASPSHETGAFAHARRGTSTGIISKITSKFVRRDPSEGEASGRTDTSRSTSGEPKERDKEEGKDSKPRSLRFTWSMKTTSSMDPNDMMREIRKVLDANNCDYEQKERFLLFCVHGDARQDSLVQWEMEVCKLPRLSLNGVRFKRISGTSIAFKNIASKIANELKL
The target is the same in experiment [9]. The conditions noted are these: at 1 µM.
In experiment [10] the target is MAP/microtubule affinity-regulating kinase 3 (Homo sapiens) (UniProt P27448). The conditions noted are these: at 0.1 µM.
Sequence of MAP/microtubule affinity-regulating kinase 3 (Homo sapiens) (P27448 whole entry, looked up): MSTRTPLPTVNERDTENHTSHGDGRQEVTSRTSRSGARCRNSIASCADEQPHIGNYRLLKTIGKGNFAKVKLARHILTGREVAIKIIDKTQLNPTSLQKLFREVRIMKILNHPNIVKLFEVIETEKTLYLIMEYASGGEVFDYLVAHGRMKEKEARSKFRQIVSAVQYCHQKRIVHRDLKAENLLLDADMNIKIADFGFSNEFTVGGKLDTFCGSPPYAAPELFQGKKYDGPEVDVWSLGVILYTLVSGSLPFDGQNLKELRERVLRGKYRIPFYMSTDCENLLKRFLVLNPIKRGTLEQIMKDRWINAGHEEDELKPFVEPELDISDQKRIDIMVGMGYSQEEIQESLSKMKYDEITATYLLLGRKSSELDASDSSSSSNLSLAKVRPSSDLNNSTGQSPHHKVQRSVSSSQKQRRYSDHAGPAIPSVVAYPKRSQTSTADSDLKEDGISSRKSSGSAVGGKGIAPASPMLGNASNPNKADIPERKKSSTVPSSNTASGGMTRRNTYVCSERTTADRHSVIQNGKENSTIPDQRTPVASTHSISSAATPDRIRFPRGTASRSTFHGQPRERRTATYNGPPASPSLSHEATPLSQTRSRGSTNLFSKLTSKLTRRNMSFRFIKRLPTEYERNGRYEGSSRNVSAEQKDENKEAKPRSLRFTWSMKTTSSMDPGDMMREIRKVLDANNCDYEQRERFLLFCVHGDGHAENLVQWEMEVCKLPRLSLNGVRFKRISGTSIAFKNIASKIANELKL
For experiment [11] the target is unchanged. Conditions: at 1 µM.
Experiment [12] concerns the target T2, MAP/microtubule affinity-regulating kinase 4 (Homo sapiens) (UniProt Q96L34).
T2 sequence (whole entry): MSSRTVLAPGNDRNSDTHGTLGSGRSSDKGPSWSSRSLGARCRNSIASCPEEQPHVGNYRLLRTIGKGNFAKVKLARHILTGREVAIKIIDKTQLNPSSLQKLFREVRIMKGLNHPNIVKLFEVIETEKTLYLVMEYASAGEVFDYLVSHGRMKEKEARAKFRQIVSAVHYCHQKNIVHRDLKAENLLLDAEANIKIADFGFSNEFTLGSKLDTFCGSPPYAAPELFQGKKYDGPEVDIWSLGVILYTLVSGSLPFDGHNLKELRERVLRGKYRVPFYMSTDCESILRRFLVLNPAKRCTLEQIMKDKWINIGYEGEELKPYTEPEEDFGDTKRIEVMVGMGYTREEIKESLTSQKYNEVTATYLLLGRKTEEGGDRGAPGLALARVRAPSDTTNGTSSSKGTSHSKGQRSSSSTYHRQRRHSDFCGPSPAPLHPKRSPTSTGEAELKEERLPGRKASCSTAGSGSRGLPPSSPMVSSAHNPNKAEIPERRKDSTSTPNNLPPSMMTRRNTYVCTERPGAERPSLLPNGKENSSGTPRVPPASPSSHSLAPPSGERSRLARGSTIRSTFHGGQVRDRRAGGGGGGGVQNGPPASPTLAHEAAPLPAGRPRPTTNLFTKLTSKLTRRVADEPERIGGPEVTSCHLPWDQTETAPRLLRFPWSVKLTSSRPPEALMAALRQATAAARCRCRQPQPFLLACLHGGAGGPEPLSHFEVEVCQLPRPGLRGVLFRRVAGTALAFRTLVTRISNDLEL
The conditions noted are these: at 0.1 µM.

Experiment [13] deals with T2, MAP/microtubule affinity-regulating kinase 4 (Homo sapiens). Conditions: at 1 µM.
Experiment [14] concerns the target Maternal embryonic leucine zipper kinase (Homo sapiens) (UniProt Q14680). The conditions noted are these: at 0.1 µM.
Experiment [15] shares this target. Conditions: at 1 µM.
Experiment [16] deals with MAP kinase-interacting serine/threonine-protein kinase 1 (Homo sapiens) (UniProt Q9BUB5). The conditions noted are these: at 0.1 µM.
For experiment [17] the target is unchanged. The conditions noted are these: at 1 µM.
For experiment [18], the target named is MAP kinase-interacting serine/threonine-protein kinase 2 (Homo sapiens) (UniProt Q9HBH9). Conditions: at 0.1 µM.
Sequence of MAP kinase-interacting serine/threonine-protein kinase 2 (Homo sapiens) (Q9HBH9 whole entry, looked up): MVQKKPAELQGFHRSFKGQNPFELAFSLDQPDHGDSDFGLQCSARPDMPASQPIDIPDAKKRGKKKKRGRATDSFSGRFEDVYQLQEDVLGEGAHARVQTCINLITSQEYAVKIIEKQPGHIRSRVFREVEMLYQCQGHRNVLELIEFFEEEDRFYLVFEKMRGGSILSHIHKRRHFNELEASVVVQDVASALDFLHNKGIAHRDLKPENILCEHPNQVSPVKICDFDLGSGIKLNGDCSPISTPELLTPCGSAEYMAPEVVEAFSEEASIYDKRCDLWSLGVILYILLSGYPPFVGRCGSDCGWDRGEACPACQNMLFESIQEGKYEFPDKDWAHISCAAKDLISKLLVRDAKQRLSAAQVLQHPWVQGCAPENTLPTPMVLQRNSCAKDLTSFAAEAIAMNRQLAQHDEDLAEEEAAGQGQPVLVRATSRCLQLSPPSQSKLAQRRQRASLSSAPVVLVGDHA
Experiment [19] has the same target. The conditions noted are these: at 1 µM.
The target of experiment [20] is Serine/threonine-protein kinase MARK2 (Homo sapiens) (UniProt Q7KZI7). Conditions: at 0.1 µM.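 Further: mean percent inhibition of PAR-1Balpha kinase activity, reported from the GSK PKIS screen.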

Sequence of Maternal embryonic leucine zipper kinase (Homo sapiens) (Q14680 whole entry, looked up): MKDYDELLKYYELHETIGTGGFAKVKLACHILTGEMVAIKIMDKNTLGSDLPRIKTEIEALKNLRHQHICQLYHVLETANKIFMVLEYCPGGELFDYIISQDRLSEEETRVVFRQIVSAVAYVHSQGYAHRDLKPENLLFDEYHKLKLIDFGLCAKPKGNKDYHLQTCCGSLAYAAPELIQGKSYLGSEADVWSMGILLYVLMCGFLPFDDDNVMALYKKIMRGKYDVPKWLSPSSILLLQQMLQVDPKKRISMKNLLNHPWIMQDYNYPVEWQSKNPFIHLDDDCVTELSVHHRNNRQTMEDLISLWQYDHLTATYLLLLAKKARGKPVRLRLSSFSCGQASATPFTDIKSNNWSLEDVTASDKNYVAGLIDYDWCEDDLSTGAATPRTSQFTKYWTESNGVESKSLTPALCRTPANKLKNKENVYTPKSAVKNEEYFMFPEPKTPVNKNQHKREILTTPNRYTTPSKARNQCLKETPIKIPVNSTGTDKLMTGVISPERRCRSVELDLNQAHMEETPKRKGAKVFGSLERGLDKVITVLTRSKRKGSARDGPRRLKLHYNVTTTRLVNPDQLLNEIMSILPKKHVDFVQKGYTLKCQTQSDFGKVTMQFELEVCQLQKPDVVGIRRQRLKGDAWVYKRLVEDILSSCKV
Sequence of Death-associated protein kinase 1 (Homo sapiens) (P53355 whole entry, looked up): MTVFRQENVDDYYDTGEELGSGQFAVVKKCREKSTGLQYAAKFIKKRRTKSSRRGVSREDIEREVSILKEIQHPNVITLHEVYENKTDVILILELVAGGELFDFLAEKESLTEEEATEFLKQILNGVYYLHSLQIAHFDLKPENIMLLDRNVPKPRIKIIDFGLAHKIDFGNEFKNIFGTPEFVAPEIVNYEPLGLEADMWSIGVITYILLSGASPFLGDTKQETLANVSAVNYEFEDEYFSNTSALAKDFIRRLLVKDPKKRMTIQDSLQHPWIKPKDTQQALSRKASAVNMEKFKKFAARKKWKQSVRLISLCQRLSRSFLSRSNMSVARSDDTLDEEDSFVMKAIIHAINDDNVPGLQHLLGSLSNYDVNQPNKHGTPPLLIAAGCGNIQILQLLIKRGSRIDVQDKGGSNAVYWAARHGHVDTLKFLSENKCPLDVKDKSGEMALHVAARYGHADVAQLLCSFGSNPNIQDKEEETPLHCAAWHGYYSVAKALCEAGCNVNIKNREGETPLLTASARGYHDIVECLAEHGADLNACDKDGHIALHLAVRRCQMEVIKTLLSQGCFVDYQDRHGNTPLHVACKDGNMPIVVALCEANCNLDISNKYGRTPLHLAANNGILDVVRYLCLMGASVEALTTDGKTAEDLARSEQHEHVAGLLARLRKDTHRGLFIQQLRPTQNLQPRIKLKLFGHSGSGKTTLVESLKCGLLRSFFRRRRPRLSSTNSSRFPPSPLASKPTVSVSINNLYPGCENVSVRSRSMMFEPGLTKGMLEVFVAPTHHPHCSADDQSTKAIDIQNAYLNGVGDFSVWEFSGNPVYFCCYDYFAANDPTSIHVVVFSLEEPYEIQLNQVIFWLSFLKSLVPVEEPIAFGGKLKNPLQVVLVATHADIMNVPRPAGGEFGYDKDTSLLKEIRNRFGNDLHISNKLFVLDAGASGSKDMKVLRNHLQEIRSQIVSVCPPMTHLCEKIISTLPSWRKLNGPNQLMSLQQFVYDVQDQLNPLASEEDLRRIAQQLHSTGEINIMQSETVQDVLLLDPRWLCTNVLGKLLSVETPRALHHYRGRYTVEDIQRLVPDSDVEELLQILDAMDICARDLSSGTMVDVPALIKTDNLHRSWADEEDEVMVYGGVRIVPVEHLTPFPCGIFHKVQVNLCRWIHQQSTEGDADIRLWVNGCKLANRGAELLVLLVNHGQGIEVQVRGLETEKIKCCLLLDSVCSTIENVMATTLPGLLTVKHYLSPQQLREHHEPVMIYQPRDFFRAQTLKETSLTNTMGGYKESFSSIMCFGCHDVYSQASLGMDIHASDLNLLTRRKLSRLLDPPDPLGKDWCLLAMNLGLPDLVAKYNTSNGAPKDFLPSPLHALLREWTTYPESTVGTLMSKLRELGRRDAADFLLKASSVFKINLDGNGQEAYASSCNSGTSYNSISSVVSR

With `O=C1Nc2ccc(I)cc2C1=Cc1cc(Br)c(O)c(Br)c1`, the inhibition was -4.68% in experiment [1]; 0.92% in experiment [2]; 1.91% in experiment [3]; 1.65% in experiment [4]; 4.08% in experiment [5]; 2.77% in [6]. Further, the inhibition in [7] is 3.75%; in experiment [8] it was 0.84%; in [9], 2.09%; in experiment [10], -0.57%; in experiment [11], 2.16%; in [12], 1.14%. The inhibition came to 2.32% in experiment [13]; 2.86% in experiment [14]; 13.8% in [15]; 2.2% in experiment [16]; 7.73% in [17]; 2.51% in [18]. For the same compound, the inhibition in experiment [19] is 17.6%; in [20] it was -0.39%.
For the compound `CCc1nccc2c1nc(-c1nonc1N)n2CC`, the inhibition in experiment [1] is 2.17%; in experiment [2], -1.22%; in experiment [3], 4.54%; in experiment [4], -0.33%; in [5], -0.34%; in experiment [6], 0.57%. In addition, the inhibition in [7] was 2.5%; in experiment [8] it was 1.68%; in experiment [9], 1.49%; in experiment [10] it was 1%; in experiment [11], -0.48%; in experiment [12], 0.74%. The inhibition in experiment [13] is 0.5%; in [14], -0.92%; in experiment [15], 0.69%; in [16], -0.04%; in experiment [17], 2.83%; in experiment [18], -0.46%. Besides, the inhibition in experiment [19] was found to be 4.5%; in [20], 0.35%.
With `COc1ccc(-c2ccc3c(NC(=O)C4CC4)n[nH]c3n2)cc1`, the inhibition in experiment [1] was 3.76%; in [2], -1.52%; in [3], 2.41%; in experiment [4], 1.32%; in experiment [5], 1.4%; in experiment [6] it was 1.44%. In addition, the inhibition came out at 3.8% in [7]; 1.93% in experiment [8]; 5.02% in experiment [9]; 2.03% in experiment [10]; 2.41% in [11]; 0% in [12]. The inhibition in experiment [13] was -0.43%; in experiment [14], -1.74%; in [15], -0.77%; in experiment [16], 3.03%; in [17], 21.5%; in experiment [18] it was 1.32%. Also, the figures for the inhibition in experiment [19] and in experiment [20] were 5.48% and 0.67%, respectively.
For the compound `C[C@@H](Oc1cc(-n2cnc3ccc(OC4CCN(C)CC4)cc32)sc1C(N)=O)c1ccccc1Cl`, the inhibition in [1] is 1.99%; in experiment [2] it was -3.12%; in experiment [3], -1.54%; in [4] it was 1.32%; in experiment [5], 2.41%; in experiment [6], 3.38%. Also, the inhibition in experiment [7] was found to be 3.91%; in experiment [8], 3.46%; in [9], 8.24%; in experiment [10], 4.33%; in experiment [11], 8.01%; in experiment [12], 2.31%. Also, the inhibition in [13] is 5.68%; in experiment [14], 6.66%; in experiment [15] it was 26.9%; in experiment [16], 3.58%; in experiment [17], 17.6%; in experiment [18] it was 3.77%. Moreover, the results for the inhibition in [19] and in experiment [20] were 21% and 2.47%, respectively.
For the compound `NS(=O)(=O)c1ccc(N/N=C2\C(=O)Nc3ccc(C(=O)NCCCn4ccnc4)cc32)cc1`, the inhibition worked out at 14.2% in experiment [1]; 1.59% in experiment [2]; 2.86% in experiment [3]; 4.69% in experiment [4]; 5.55% in [5]; 9.93% in [6]. The inhibition in experiment [7] worked out at 10.6%; in [8], 5.69%; in experiment [9], 22.3%; in experiment [10], 1.88%; in [11], 5.47%; in experiment [12], 3.39%. In addition, the inhibition in [13] was 14.6%; in experiment [14] it was 6.78%; in experiment [15] it was 46.9%; in [16] it was 7.7%; in experiment [17] it was 16.8%; in [18], 3.98%. Further, the inhibition in [19] is 14.2%; in experiment [20], 1.13%.
Regarding `CCc1cccc(CC)c1/C=C/c1cncc(C(=O)NC)c1`, the inhibition in [1] worked out at 4.2%; in experiment [2], 1.1%; in experiment [3], 1.19%; in experiment [4] it was 0.82%; in experiment [5], 0.99%; in experiment [6], 4.47%. For the same compound, the inhibition in experiment [7] was determined as 3.44%; in experiment [8], 2.28%; in experiment [9], 1.27%; in experiment [10], 3.86%; in [11], 0.43%; in experiment [12], 0.15%. Besides, the inhibition in [13] came to 1.03%; in experiment [14] it was 1.61%; in experiment [15], 3.83%; in experiment [16], 1.04%; in experiment [17], 3.27%; in experiment [18], 0.49%. Moreover, the figures for the inhibition in experiment [19] and in experiment [20] were 1.79% and -0.01%, respectively.

As a reminder, the inhibition is the change of the read-out against control, counted positive when it falls.
